Active and inactive are the calls of the source. Unless noted, the rule behind the calls is not given here.
Tests used:
[1] = HepG2 liver cancer cell viability effects, profiling panel, resazurin fluorescence, 24 h, PK04 Diversity Set (AID 1172); conditions: higher = more signal
[2] = basal S. cerevisiae growth modulation, no modifier, primary screen, OD600, strain BY4716, 24 h, basal condition (AID 1173); conditions: OD600, 24 h, higher = more signal, called active from +8 up or from −8 down
[3] = MM1S myeloma cell viability, profiling panel, resazurin fluorescence, basal, 24 h, PK04 Diversity Set (AID 1174); conditions: higher = more signal, called active from +8 up or from −8 down;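 note: MM1S multiple myeloma cell line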
[4] = molecular target: Dihydroorotate dehydrogenase (quinone), mitochondrial (Plasmodium falciparum (isolate 3D7)) (UniProt Q08210); assay: PfDHODH enzyme inhibitors, primary screen, biochemical, C-terminal His tag, absorbance 600 nm (AID 1175); conditions: DCIP absorbance 600 nm, higher = more signal, called active from +8 up or from −8 down;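 note: recombinant parasite enzyme with a five histidine tag at its C terminus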
[5] = P. aeruginosa biofilm formation inhibitors, primary screen, strain PAO1, LB-PBS medium, absorbance 600 nm (AID 1176); conditions: P. aeruginosa PAO1 growth/biofilm, A600, 12 h; higher = more signal
[6] = S. cerevisiae RM11-1a growth modifiers, primary screen, strain RM11-1a, OD600, basal, 24 h (AID 1177); conditions: OD600, 24 h, higher = more signal, called active from +8 up or from −8 down;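 note: cultures grown under basal conditions with no added stressor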
[7] = E. coli acrAB mutant growth effects, primary screen, E. coli filamentation inducers, strain DRC39, OD650, 24 h (AID 1178); conditions: higher = more signal, called active from +8 up or from −8 down;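 note: growth measured as culture turbidity by optical density at 650 nm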
[8] = E. coli acrAB mutant growth effects, primary screen, E. coli filamentation inducers, strain DRC39, OD650, 48 h (AID 1179);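 note: screen aims at cell division blockers that make cells filament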; conditions: E. coli DRC39 delta-acrAB growth, higher = more signal, called active from +8 up or from −8 down
[9] = RPMI8226 myeloma cell viability, profiling panel, resazurin fluorescence, basal, 24 h, PK04 Diversity Set (AID 1180); conditions: higher = more signal;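 note: RPMI8826 multiple myeloma cell line at 5000 cells per well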
[10] = molecular target: E3 ubiquitin-protein ligase XIAP (Homo sapiens) (UniProt P98170); assay: XIAP binders, primary screen, biophysical, small-molecule microarray, fluorescence 635 nm (AID 1181); conditions: small-molecule microarray binding, higher = more signal;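 note: score merges 667 nm emission and signal to noise over triplicate slides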
[11] = tested on: XIP peptide (Xip251-270) binding; assay: small-molecule binders of XIP peptide, primary screen, biochemical, small-molecule microarray, fluorescence 635/667 nm, 0.1 µg/mL protein (AID 1182); conditions: fluorescent protein binding, 635 nm, higher = more signal, called active from +8 up or from −8 down
XIP peptide (Xip251-270) = assay: small-molecule binders of XIP peptide, primary screen, biochemical, small-molecule microarray, fluorescence 635/667 nm, 0.5 µg/mL protein (AID 1183); conditions: small-molecule microarray binding, fluorescence 635 nm; higher = more signal
[12] = Plasmodium falciparum growth inhibition, primary screen, strain 3D7, DAPI fluorescence, 100 nL (AID 1184);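 note: parasites grown inside human red blood cells in medium with human serum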; conditions: P. falciparum 3D7 growth, 3 d, higher = more signal
[13] = molecular target: Homeobox protein Hox-A13 (Mus musculus) (UniProt Q62424); assay: inhibitors of HoxA13-DNA binding, primary screen, biochemical, fluorescence polarization, labeled oligonucleotide (AID 1185); conditions: 15 min, higher = more signal, called active from +8 up or from −8 down
[14] = inhibitors of hydroxyurea-induced Chk1 phosphorylation, primary screen, imaging, HeLa, phospho-Chk1 antibody, percent positive cells (AID 1186); conditions: hydroxyurea-induced phospho-Chk1 immunofluorescence imaging, higher = more signal
[15] = inhibitors of hydroxyurea-induced Chk1 phosphorylation, primary screen, imaging, HeLa, phospho-Chk1 nuclear intensity (AID 1187); conditions: hydroxyurea-induced phospho-Chk1 immunofluorescence imaging, higher = more signal

Homeobox protein Hox-A13 (Mus musculus), sequence (Q62424 whole entry, looked up): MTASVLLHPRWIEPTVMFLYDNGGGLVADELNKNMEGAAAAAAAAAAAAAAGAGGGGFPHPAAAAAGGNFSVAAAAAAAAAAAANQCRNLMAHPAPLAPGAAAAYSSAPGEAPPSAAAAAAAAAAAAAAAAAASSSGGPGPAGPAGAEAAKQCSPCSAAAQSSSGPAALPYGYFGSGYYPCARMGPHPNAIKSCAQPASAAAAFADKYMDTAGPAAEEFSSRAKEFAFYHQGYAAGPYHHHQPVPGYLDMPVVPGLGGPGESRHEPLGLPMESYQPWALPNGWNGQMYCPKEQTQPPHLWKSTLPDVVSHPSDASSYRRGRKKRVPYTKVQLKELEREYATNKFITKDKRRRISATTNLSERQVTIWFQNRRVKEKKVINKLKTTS
Dihydroorotate dehydrogenase (quinone), mitochondrial (Plasmodium falciparum (isolate 3D7)), sequence (Q08210 whole entry, looked up): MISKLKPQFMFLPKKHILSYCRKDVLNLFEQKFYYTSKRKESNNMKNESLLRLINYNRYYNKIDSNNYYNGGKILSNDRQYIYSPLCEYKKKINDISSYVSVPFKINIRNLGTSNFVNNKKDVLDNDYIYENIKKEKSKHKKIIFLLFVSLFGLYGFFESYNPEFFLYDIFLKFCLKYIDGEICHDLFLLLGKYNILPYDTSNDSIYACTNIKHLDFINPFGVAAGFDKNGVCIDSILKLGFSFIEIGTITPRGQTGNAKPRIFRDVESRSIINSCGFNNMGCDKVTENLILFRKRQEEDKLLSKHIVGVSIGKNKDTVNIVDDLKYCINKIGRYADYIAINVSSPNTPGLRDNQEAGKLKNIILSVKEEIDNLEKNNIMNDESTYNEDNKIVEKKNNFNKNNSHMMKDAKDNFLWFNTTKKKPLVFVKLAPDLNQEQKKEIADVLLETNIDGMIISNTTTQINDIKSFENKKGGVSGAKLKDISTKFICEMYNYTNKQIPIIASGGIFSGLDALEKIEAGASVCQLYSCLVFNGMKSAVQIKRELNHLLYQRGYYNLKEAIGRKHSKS
E3 ubiquitin-protein ligase XIAP (Homo sapiens), sequence (P98170 whole entry, looked up): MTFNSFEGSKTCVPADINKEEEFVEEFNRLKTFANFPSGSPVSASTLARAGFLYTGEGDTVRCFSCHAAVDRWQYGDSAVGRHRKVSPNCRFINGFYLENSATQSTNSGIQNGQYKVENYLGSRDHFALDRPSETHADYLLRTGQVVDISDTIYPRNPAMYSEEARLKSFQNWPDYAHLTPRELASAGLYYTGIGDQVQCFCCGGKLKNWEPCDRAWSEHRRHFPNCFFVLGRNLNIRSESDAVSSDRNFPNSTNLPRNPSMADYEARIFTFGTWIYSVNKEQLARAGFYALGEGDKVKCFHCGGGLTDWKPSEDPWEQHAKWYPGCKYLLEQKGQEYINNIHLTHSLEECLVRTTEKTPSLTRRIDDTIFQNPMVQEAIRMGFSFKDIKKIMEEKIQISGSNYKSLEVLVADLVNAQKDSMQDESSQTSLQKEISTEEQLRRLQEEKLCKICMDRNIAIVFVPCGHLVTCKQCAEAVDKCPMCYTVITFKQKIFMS

Structure (SMILES)	z-score [1]	z-score [2]	z-score [3]	composite z-score [4]	z-score [5]	z-score [6]	z-score [7]	z-score [8]	z-score [9]	composite z-score [10]	composite z-score [11]	composite z-score (XIP peptide (Xip251-270))	z-score [12]	z-score [13]	z-score [14]	z-score [15]
CC(C)(C)OC(=O)CC[C@@]1(C(N)=O)N=C(c2ccc(OCCCO)cc2)O[C@@H]1c1ccccc1	-0.175	-0.63 (inactive)	-0.121 (inactive)	0.0187 (inactive)	0.469 (inactive)	-0.412 (inactive)	-0.352 (inactive)	-1.12 (inactive)	-0.359	-0.18	0.222 (inactive)	0.355	-0.589	-3.33 (inactive)	0.335 (inactive)	-0.0302 (inactive)
CN1C(=O)C2C=CC(C(O)c3cccs3)N(Nc3ccccc3)C2C1=O (stereo not drawn)	-0.698	0.702 (inactive)	-0.861 (inactive)	-0.607 (inactive)	0.847 (inactive)	-0.0337 (inactive)	-0.947 (inactive)	-0.724 (inactive)	-1.15	0.311	0.193 (inactive)	0.356	0.376	-1.14 (inactive)	0.482 (inactive)	0.35 (inactive)
O=C1OCCC/C=C\[C@H]2OC34C=CCN(Cc5ccccc5)C(=O)[C@H]3N(CCCCCCO)C(=O)[C@@H]4C12 (stereo partly drawn)	0.493	-0.908 (inactive)	-0.549 (inactive)	-0.0805 (inactive)	-0.497 (inactive)	0.692 (inactive)	1.23 (inactive)	1.58 (inactive)	0.809	-0.15	0.704 (inactive)	-0.819	-0.364	-5.34 (inactive)	-0.121 (inactive)	0.0626 (inactive)
COC(=O)[C@@]1(Cc2ccc(OC)cc2)[C@H]2c3cc(C(=O)N4CCCC4)n(Cc4ccsc4Br)c3C[C@H]2CN1C(=O)c1ccccc1	-1.78	0.567 (inactive)	-8.06 (active)	0.276 (inactive)	0.576 (inactive)	-0.0289 (inactive)	-0.0187 (inactive)	0.126 (inactive)	-4.31	0.244	-0.0625 (inactive)	0.75	-1.59	-5.51 (inactive)	-0.592 (inactive)	-1.13 (inactive)
[N-]=[N+]=NCc1ccccc1C[C@@]1(C(=O)NCC(O)CO)N=C(c2ccc(OCCCO)cc2)O[C@@H]1c1ccccc1N=[N+]=[N-] (stereo partly drawn)	-2.35	-0.927 (inactive)	-2.87 (inactive)	2.22 (inactive)	1.35 (inactive)	0.977 (inactive)	0.707 (inactive)	-0.506 (inactive)	-2.85	0.1	1.78 (inactive)	0.384	-2.37	-1.72 (inactive)	-0.0225 (inactive)	0.105 (inactive)
COCCCN1C(=O)[C@@]2(c3ccc([N+](=O)[O-])cc3)CC(=O)N(C3CCCCC3)[C@@H]2c2ccc(CO)cc21	-0.207	1.12 (inactive)	-0.559 (inactive)	-26.4 (active)	0.158 (inactive)	0.0091 (inactive)	-0.0215 (inactive)	-0.13 (inactive)	-0.837	-0.37	0.0996 (inactive)	0.154	-0.599	-0.329 (inactive)	0.0889 (inactive)	0.133 (inactive)
COCCOC(=O)N1C(=O)[C@@]2(c3ccccc31)[C@H](c1ccccc1OCCO)N1[C@H](c3ccccc3)[C@H](c3ccccc3)OC(=O)[C@H]1[C@@H]2C(=O)Nc1nc2ccccc2s1	0.487	1.33 (inactive)	-0.442 (inactive)	0.662 (inactive)	2.76 (inactive)	2.22 (inactive)	0.931 (inactive)	1.74 (inactive)	0.0081	0.0623	0.219 (inactive)	0.823	-0.697	0.922 (inactive)	0.002 (inactive)	0.122 (inactive)
CC(C)c1ccc(NN2C(C(O)c3cc(C(F)(F)F)cc(C(F)(F)F)c3)C=CC3C(=O)N(c4ccccc4)C(=O)C32)cc1 (stereo not drawn)	-2.42	-1.33 (inactive)	-3.12 (inactive)	0.643 (inactive)	1.18 (inactive)	1.79 (inactive)	-0.447 (inactive)	-0.729 (inactive)	-5.25	0.0813	0.544 (inactive)	0.641	-0.764	-3.49 (inactive)	0.652 (inactive)	0.417 (inactive)
CC(C)c1ccc(NN2C(C(O)C(c3ccccc3)c3ccccc3)C=CC3C(=O)N(c4ccccc4)C(=O)C32)cc1 (stereo not drawn)	-1.49	-0.141 (inactive)	-1.35 (inactive)	0.704 (inactive)	0.642 (inactive)	1.17 (inactive)	-1.39 (inactive)	-1.47 (inactive)	-0.912	-0.0525	0.234 (inactive)	0.739	-0.536	-2.67 (inactive)	0.286 (inactive)	0.207 (inactive)
[N-]=[N+]=NCc1ccccc1C[C@]1(C(=O)O)N=C(c2ccc(OCCCO)cc2)O[C@H]1c1ccccc1N=[N+]=[N-]	-0.213	-0.496 (inactive)	-1.43 (inactive)	2.26 (inactive)	-0.043 (inactive)	1.45 (inactive)	0.989 (inactive)	-0.0775 (inactive)	-1.82	0.0808	0.525 (inactive)	0.771	-1.57	-3.84 (inactive)	-0.1 (inactive)	0.16 (inactive)
CCCC=C(CCC)[C@@H](NC(=O)Oc1ccc(F)cc1)c1ccc(C(=O)OC)cc1	1.01	1.21 (inactive)	0.0374 (inactive)	0.58 (inactive)	0.535 (inactive)	1.2 (inactive)	-0.0379 (inactive)	0.0821 (inactive)	-1.94	0.248	0.814 (inactive)	0.302	-0.476	-0.734 (inactive)	0.239 (inactive)	0.34 (inactive)
CCOC(=O)C[C@H]1[C@H](OC(=O)Cc2ccc3c(c2)OCO3)[C@@H](NC(=O)c2ccc(-c3ccccc3)cc2)c2cc(OCCCO)ccc2N1C(=O)Cc1ccc(OC)cc1	0.366	-1.02 (inactive)	0.322 (inactive)	-1.32 (inactive)	-0.0178 (inactive)	-1.82 (inactive)	0.261 (inactive)	0.877 (inactive)	0.489	0.179	0.784 (inactive)	0.0066	-1.72	-1.61 (inactive)	-0.324 (inactive)	-0.116 (inactive)
COCCOC(=O)N1C(=O)[C@@]2(c3cc(C#CCNC(N)=O)ccc31)[C@H](C(=O)NC[C@H](O)c1ccccc1)[C@H]1C(=O)O[C@H](c3ccccc3)[C@H](c3ccccc3)N1[C@@H]2c1ccccc1OCCO	-0.577	1.39 (inactive)	0.796 (inactive)	0.272 (inactive)	2.62 (inactive)	1.97 (inactive)	1.01 (inactive)	1.1 (inactive)	0.952	0.108	0.0808 (inactive)	0.689	-0.411	-1.65 (inactive)	0.0441 (inactive)	0.0861 (inactive)
